Only some compounds are listed: those with a hit (about 4.2% of all), similar ones and a draw of the others.
PfHsp90 yeast 2: growth inhibition of PfHsp90-expressing yeast, primary screen, antimalarial PfHsp90 inhibitor project, S. cerevisiae, BacTiter-Glo luminescence, single point, set 2 | inhibition, % at 9.4 µM | BacTiter-Glo ATP, 48 h; yeast lacking PDR1 and PDR3 efflux regulators | actives 0.32% (n = 310,000) | AID 504621, 2011;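 active means every replicate shows inhibition above about 80%, whatever the replicate mean, limit read from the data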
NALP3 yeast inh: NALP3 inflammasome inhibitors in reconstituted yeast, primary screen, luminescence, uHTS. Yeast reconstituted NLRP3/ASC/caspase-1, beta-gal luminescence, 24 h. inhibition, % at 10 µM. actives 0.39% (n = 330,000);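 active means inhibition of 50% or more; inactive means inhibition below 50%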
TIM10 inh: growth inhibitors of isogenic TIM10 control yeast, primary screen, counter-screen for tim10-1 yeast inhibitor project, luminescence, uHTS | S. cerevisiae TIM10 strain growth, BacTiter-Glo luminescence, 24 h | inhibition, % at 10 µM | actives 1.4% (n = 330,000) | AID 463195, 2010;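 active means inhibition of 40% or more at the single tested concentration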;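 further: wild-type TIM10 isogenic control strain grown at permissive 25 °C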
NALP1 inh: NALP1 inflammasome inhibitors in reconstituted yeast, colorimetric, S. cerevisiae, triplicate retest; AID 2071, 2009; actives 0.61% (n = 280,000); inhibition, % at 10 µM; S. cerevisiae NALP1/ASC/caspase-1 growth, X-gal OD620, 72 h; in the data active means inhibition mostly above about 24%, no sharp cut-off; inactive means mostly below about 32%
tim10-1 inh: growth inhibitors of tim10-1 mutant yeast, primary screen, luminescence, uHTS | S. cerevisiae tim10-1 ts strain growth, BacTiter-Glo, 24 h | inhibition, % at 20 µM | actives 2.2% (n = 330,000);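 active means inhibition of at least 40%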;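 further: mutant grown at 25 °C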
tim23-1 inh: growth inhibitors of tim23-1 mutant yeast, primary screen, luminescence, uHTS | inhibition, % at 20 µM | actives 1.3% (n = 330,000) | S. cerevisiae tim23-1 growth, BacTiter-Glo luminescence, 24 h;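 active means growth inhibition of the mutant yeast at or above 50%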;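 further: temperature-sensitive mutant grown at 25 °C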
tim10-1 confirm: growth inhibitors of tim10-1 mutant yeast, confirmation, single concentration, luminescence, S. cerevisiae; shares compounds with tim10-1 inh; S. cerevisiae tim10-1 ts strain growth, BacTiter-Glo, 24 h; inhibition, % at 20 µM; actives 56% (n = 7,400); AID 463213, 2010;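 active means inhibition of yeast growth at or above a set limit in either of two repeat tests at 20 µM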;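 further: tim10-1 mutant grown at permissive 25 °C to find synthetic lethal compounds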
TIM10 conf: growth inhibitors of wild-type TIM10 yeast, confirmation, counter-screen for tim10-1 synthetic lethality project, single concentration, luminescence, S. cerevisiae | S. cerevisiae tim10 strain growth, BacTiter-Glo luminescence, 24 h | shares compounds with TIM10 inh | actives 63% (n = 4,600) | inhibition, % at 10 µM | AID 463215, 2010;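 active means inhibition of yeast growth at or above a set limit in either of two replicates at 10 µM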; further: this counterscreen used the strain with wild-type TIM10
A number is an active result; n = inactive; x = no result shown.

SMILES	PfHsp90 yeast 2	NALP3 yeast inh	TIM10 inh	NALP1 inh	tim10-1 inh	tim23-1 inh	tim10-1 confirm	TIM10 conf
Cc1ccc(NC(=S)NCc2ccc(Cl)cc2)c(C)c1	n	n	n	n	n	n	x	x
CN(C)c1ccc(NC2=C(Cl)C(=O)c3ccccc3C2=O)cc1	n	n	68.1	n	61.9	n	63.2	60.0
CC(C)n1c(CSCc2ccc(Cl)cc2Cl)n[nH]c1=S	n	n	41	n	49	n	n	49
C[C@H]1CN([C@@H](C)CO)C(=O)c2cc(NC(=O)C3CCCCC3)ccc2O[C@H]1CN(C)S(=O)(=O)c1ccccc1	n	n	n	x	n	n	x	x
Nc1ncc([N+](=O)[O-])cc1S(=O)(=O)c1ccccc1	x	n	n	x	n	n	x	x
COc1ccc(NC(=O)Nc2cccc3c2O[C@H](CN(C)C(=O)Nc2ccc(OC)cc2)[C@@H](C)CN([C@H](C)CO)C3=O)cc1	n	n	n	x	n	n	x	x
Cc1cc(Br)c(Cl)cc1NC(=O)CN1C(=O)C2C3CC(c4ccccc4)C(C3)C2C1=O (centres undefined)	n	n	52	n	52	n	43	n
O=C(CSc1nc2[nH]ncc2c(=O)[nH]1)Nc1ccc(Cl)cc1	n	n	n	x	n	n	x	x
CN(C)CCCN(C(=O)c1ccc(Cl)s1)c1nc2cc3c(cc2s1)OCO3	n	n	42	n	48	n	46	n
CN(C)/N=C/c1c(O)ccc2ccccc12	n	n	n	n	n	n	x	x
CC(C)N(C)Cc1nnnn1CC(=O)NCCc1cccc(C(F)(F)F)c1	n	n	n	n	n	n	x	x
CCCCn1c(N)c(N(CCOC)C(=O)C2CCN(S(=O)(=O)c3ccccc3)CC2)c(=O)[nH]c1=O	n	n	n	x	n	n	x	x
S=C(NCCSCc1ccc(Cl)cc1)Nc1ccccc1	n	n	52	n	42	n	34	n
O=C(CCS(=O)(=O)c1ccccc1)N(CCCN1CCOCC1)c1nc2ccccc2s1	n	n	53	x	48	n	n	64
COCCN1Cc2cccc(C(=O)Nc3cccnc3)c2C1=O	n	n	n	n	n	n	x	x
NC(=O)c1nsc(C(=O)N(Cc2ccc(F)cc2)C(C(=O)NCC2CCCO2)c2ccc(O)cc2)c1N (centres undefined)	n	n	n	n	n	n	x	x
Cc1nc(C)c(-c2csc(Nc3ccc(F)cc3)n2)s1	x	n	51	n	48	n	43	44
CC(C)N(Cc1ccccc1)C(=O)COC(=O)c1cc(S(=O)(=O)N(C)C)ccc1N1CCCC1	n	n	n	x	n	n	x	x
COc1cccc(N2C(C(C)=O)=NN(c3ccccc3)C2c2ccc(N3CCOCC3)cc2)c1 (centres undefined)	n	n	42	n	48	n	32	n
O=C(Nc1cccc(NC(=O)c2ccc([N+](=O)[O-])o2)c1)c1ccco1	n	n	66.6	n	72.0	n	65.8	67.2
Cc1cc(C)c(C(=O)OCC(=O)Nc2cccc(S(=O)(=O)N3CCCCC3)c2)c(C)c1	x	n	n	x	n	n	x	x
COc1ccc(NC(=S)NC23CC4CC(CC(C4)C2)C3)cc1OC	n	n	n	n	n	n	x	x
O=C1C=C(c2ccccc2C(F)(F)F)C[C@@H](c2ccc3c(c2)OCO3)C1	n	n	n	x	n	n	x	x
Cc1cccc(N2C(=O)CC(Sc3ccccc3C(=O)O)C2=O)c1 (centres undefined)	n	n	41	78	49	n	46	n
O=C(c1ccco1)N1CCN(C(=S)Nc2cccc([N+](=O)[O-])c2)CC1	n	n	n	n	n	n	x	x
SMILES	PfHsp90 yeast 2	NALP3 yeast inh	TIM10 inh	NALP1 inh	tim10-1 inh	tim23-1 inh	tim10-1 confirm	TIM10 conf
O=C(Nc1nccs1)c1ccc(-c2ccccc2[N+](=O)[O-])o1	n	n	n	n	n	n	x	x
Cc1ccc(OC(F)F)c(NC(=O)Nc2cccc(C(F)(F)F)c2)c1	n	n	50.9	n	46.8	n	44.8	57.7
NS(=O)(=O)c1cccc(NC(=O)CCN2C(=O)C3CCCCC3C2=O)c1 (centres undefined)	n	n	n	x	n	n	x	x
CCn1cc(C(=O)OCC(=O)Nc2ccccc2OC(F)F)c(=O)c2ccc(C)nc21	n	n	n	x	n	n	x	x
CCO/C=N/Nc1nc(C(F)(F)F)nc2c1cnn2Cc1ccccc1	n	n	56.0	n	59.2	n	56.5	58.0
O=C(Nc1nnc(CC2=CCCCC2)s1)c1cccs1	n	n	72.0	n	47.4	n	41.8	n
CCCC(=O)N(Cc1cc(=O)[nH]c2ccccc12)c1ccccc1C	n	n	n	n	n	n	x	x
Cc1cc(C)c(S(=O)(=O)Nc2ccnc(-c3cccnc3)n2)c(C)c1	n	n	n	n	n	n	x	x
CCCc1nnc(SCC(=O)Nc2nc(C)cs2)n1CCOC	n	n	n	n	n	n	x	x
CC(C)C(C(=O)NCC1CCCO1)N(CC1CCCO1)C(=O)CNS(=O)(=O)c1ccccc1 (centres undefined)	n	n	n	n	n	n	x	x
Oc1ccc(/C=N/Nc2ccc(C(F)(F)F)cn2)cc1	n	n	48	n	44	n	n	n
COc1ccccc1/C=c1\sc2nc(-c3ccccc3OC)nn2c1=O	n	n	50	n	49	n	54	n
Cc1ccc(Nc2nc(N)nc(CSc3nc4ccccc4s3)n2)cc1	n	n	47	n	47	n	n	n
COc1cc(C(=O)Oc2ccc3ccc(O)cc3c2)cc(OC)c1OC	n	n	41.8	n	47.3	n	31.9	39.4
N/C(=N\OC(=O)CC1CCCCC1)c1cccc([N+](=O)[O-])c1	n	n	46	n	56	n	65	36
NC(=O)c1nsc(C(=O)N(c2cccc(F)c2)C(C(=O)NCC2CCCO2)c2cccs2)c1N (centres undefined)	n	n	n	n	n	n	x	x
Cc1nc2ccccn2c1C(=O)/C=C/c1cccc([N+](=O)[O-])c1	n	n	51.5	n	50.4	n	43.6	54.0
O=C(Nc1ncc2c(n1)-c1ccccc1CC2)c1cccc(Cl)c1	n	n	44	n	49	n	43	n
Cc1ccc(-c2nc3c(=O)n(C)c4ccccc4c3o2)cc1	x	n	58	n	52	n	31	64

Screens deposited in PubChem by several laboratories.
